High-throughput results: PubChem, National Center for Advancing Translational Sciences (NCATS)
DT40 TDP1 no CPT = qHTS for Inhibitors of human tyrosyl-DNA phosphodiesterase 1 (TDP1): qHTS in cells in absence of CPT; DT40 Tdp1-/- hTDP1 cells, no CPT, ATP luminescence, 48 h; Potency, µM (titrated, usually from 46.2 µM), for inactives: at the highest dose activity change, negative = growth inhibition, actives largely listed as inhibitors; 420,000 compounds, 15% hits; also: potency is read from the fitted curve at half-maximal effect; nearly all actives have a fitted effect of over 55% in size
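Readout: luminescence from CellTiter-Glo after 30 min in the dark at RT. Cells: DT40 Tdp1-/- with stable hTDP1, 400/well. Exposure: compounds alone, ≥48 hr, 37 °C.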
IL-1B inflam inh = inhibitors of inflammasome signaling (IL-1 beta secretion). activity change, % at 57.5 µM. THP-1 LPS/ATP IL-1B secretion, AlphaLISA, 16 h; hits give low values. AID 743279. 360,000 compounds, 4.7% hits; in the data active = activity change below about -50%; inconclusive = mostly about -30% to -49%
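THP-1 cells pretreated 1 hr with compounds (up to 57.5 uM final), then stimulated with LPS (250 ng/mL final) plus ATP (1.25 mM final); secreted IL-1B measured by AlphaLISA after 16 hr, decreased signal indicating inhibition.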
VP16 counter = inhibits Gal4-VP16 luciferase reporter, ROR gamma counter-screen | Potency, µM (top dose mostly 53.6 µM), for the others: at the highest dose activity, negative = inhibition, hits mostly inhibitors | 310,000 compounds, 3.5% hits | AID 2546 | Drosophila S2 Gal4-VP16 UAS-luciferase, luminescence, 20 h;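 also: Gal4-VP16 expression switched on by copper sulfate through the metallothionein promoter; potency is read from the fitted curve at half-maximal effect; nearly all actives have a fitted effect of over 50% in size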
DT40 TDP1 CPT = DT40-hTDP1 cell growth loss with CPT. chicken DT40 Tdp1-/-;hTDP1 cells + 20 nM CPT, ATP luminescence, 48 h. Potency, µM (doses to about 46.2 µM), without a hit: at the top dose activity change, negative = growth inhibition, actives largely listed as inhibitors. 420,000 compounds, 12% hits. AID 686979; also: potency is read from the fitted curve at half-maximal effect; nearly all actives have a fitted effect of over 55% in size
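Cell growth measured by CellTiter-Glo luminescence after a minimum 48 h, 37 C compound exposure with 20 nM CPT in Tdp1-knockout DT40 cells stably expressing hTDP1, seeded 400/well; qHTS titration format.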
RORg inh = blocks mouse ROR gamma transcriptional activity; Potency, µM (highest dose often 53.6 µM), for the others: top-dose activity change, negative = inhibition, hits mostly inhibitors; 310,000 compounds, 5.4% hits; Drosophila S2 Gal4-RORgamma UAS-luciferase reporter, 20 h; also: potency is read from the fitted curve at half-maximal effect; nearly all actives have a fitted effect of over 60% in size
Target sequence (P51450 whole entry, looked up, the tested form may be a part): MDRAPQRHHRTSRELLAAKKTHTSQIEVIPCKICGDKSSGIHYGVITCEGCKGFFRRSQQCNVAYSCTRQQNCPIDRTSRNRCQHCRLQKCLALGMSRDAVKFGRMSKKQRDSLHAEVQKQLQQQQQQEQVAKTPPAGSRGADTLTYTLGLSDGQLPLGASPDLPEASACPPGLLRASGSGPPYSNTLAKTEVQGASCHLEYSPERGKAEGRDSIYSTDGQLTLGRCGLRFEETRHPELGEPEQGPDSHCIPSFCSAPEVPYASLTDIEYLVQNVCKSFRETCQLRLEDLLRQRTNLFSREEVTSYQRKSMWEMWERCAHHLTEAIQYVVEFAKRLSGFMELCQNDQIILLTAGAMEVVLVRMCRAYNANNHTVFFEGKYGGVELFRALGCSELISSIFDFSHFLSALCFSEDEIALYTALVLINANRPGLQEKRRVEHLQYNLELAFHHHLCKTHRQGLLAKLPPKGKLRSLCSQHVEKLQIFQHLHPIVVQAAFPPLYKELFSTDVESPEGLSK
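Schneider cells (Drosophila), stable Gal4 DBD–ROR gamma + UAS-luc; 1 hr cmpd preincubation; Cu2+ induction 700 uM final; 20 hr ambient; luminescence.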
ELG1 DNA repair = ELG1-dependent DNA repair inhibition. 330,000 compounds, 2.3% hits. Potency, µM (series often up to 46.1 µM), for the others: top-dose activity change, negative = inhibition, usual class: inhibitors. HEK293T ELG1-luciferase reporter, luminescence, 16 h; DNA damage induced by 5-fluorouridine; also: potency is read from the fitted curve at half-maximal effect; nearly all actives have a fitted effect of over 55% in size
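HEK293T cells expressing luciferase-tagged ELG1 (2,000/well) received 5-Fluorouridine plus compound or DMSO for 16 hr at 37 °C. Luciferase was read by ONE-Glo luminescence after 30 min at room temperature.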
Numbers without * were called inactive; ? = inconclusive; . = not tested or not shown; [ ] = remark or other dose. Rows were chosen to be rich in hits. Some 21% of all compounds tested hit in one or more screens of this group. Unless noted, calls follow the shape of the dose curve; as a rule, active = well fitted curve in the direction sought with a large enough effect; inconclusive = small, poorly fitted or top-dose-only effect, or another doubt; inactive = no such curve, though single readings can be large; an effect the other way counts as inactive or inconclusive. % is scaled to controls: 0 for no effect and ±100 for the full control effect.

SMILES	DT40 TDP1 no CPT	IL-1B inflam inh	VP16 counter	DT40 TDP1 CPT	RORg inh	ELG1 DNA repair
COc1cc(-c2nnc(COC(=O)c3ccc([N+](=O)[O-])o3)o2)cc(OC)c1OC	?	9	.	?	.	.
S=C(NCCCN1CCOCC1)N1CCN(c2nc(-c3ccc(Cl)cc3)cs2)CC1	4.1µM*	-70*	5%	7.3µM*	-16%	10%
CN(C)c1cc(-c2ccccc2)nc(-c2ccccc2)n1	11%	-18	0%	-3%	6%	?
CCN(CC(=O)Nc1c(F)cccc1F)C(=O)c1ccc(OCC(=O)N2CCOCC2)c(OC)c1	-16%	10	.	11%	.	.
CC(=O)Nc1nonc1-c1ccccc1	-3%	7	1%	-15%	-18%	-1%
COC(=O)C1CCN(c2nc3ccccc3nc2C(C#N)C(=O)NCCc2ccccc2)CC1 (configuration not stated)	?	18	-4%	?	9%	1%
COc1cc2c(C(=O)N(C)c3cc(Cl)ccc3OC)cn(CC(C)C)c(=O)c2cc1OC	8.2µM*	.	.	9.2µM*	.	.
Cc1ccsc1CN(C)CC(=O)Nc1ccccc1C(=O)NC1CC1	0%	14	.	12%	.	-20%
CCc1ccc(NC(=O)C2=CC(c3ccc(OC)cc3)=NS(=O)(=O)N2C)cc1	?	-10	4%	?	35%	5%
CCOC(=O)c1ccc(-c2ccc(/C=N/NC(=O)CN(c3ccccc3Cl)S(C)(=O)=O)o2)cc1	23µM*	-9	-6%	?	?	?
Cc1cccc2c(C(O)c3cn(C)c4ccccc34)c[nH]c12 (configuration not stated)	16µM*	.	.	11µM*	.	.
O=C(N/N=C/C=C/c1ccco1)c1ccncc1	-27%	-21	?	-46%	10µM*	?
Cc1ccc(OCCC(=O)Nc2ccc(S(=O)(=O)N3CCCC3)cc2)cc1	15µM*	?	.	?	.	?
CC(C)=CCn1c2ccc(NC(=O)Nc3ccc(N(C)C)cc3)cc2c(=O)n1C	18µM*	-20	.	?	.	.
COCCNC(=O)c1ccc2c(c1)ncn2-c1cccc(C)c1	?	-11	29%	16µM*	6%	0%
NC(=O)CSc1oc(-c2ccco2)nc1S(=O)(=O)c1ccc(Cl)cc1	3%	-8	-7%	4%	-3%	6%
CCOC(=O)c1c(-c2ccc(OC)c(OC)c2)csc1NC(=O)c1ccccc1F	-13%	.	.	-20%	.	.
O=c1cc(COc2ccccc2[N+](=O)[O-])nc2sccn12	-7%	9	6%	-19%	-14%	?
CCOC(=O)C1(C)CCCN(C(=O)c2ccccc2)C1 (configuration not stated)	-7%	-3	.	?	.	.
Cc1cc(-c2nnc(SCC(=O)Nc3ccccc3C(F)(F)F)o2)c(C)n1-c1ccccc1	?	-12	1%	-16%	2%	?
CN(CC(=O)Nc1cc(S(=O)(=O)N2CCCC2)ccc1Cl)Cc1nc2ccccc2c(=O)[nH]1	21µM*	0	.	?	.	.
COc1ccc(COc2cccc3ccc(C)nc23)cc1F	-30%	-2	9%	5%	-32%	8%
Cc1ccc(C(=O)N/N=C/c2ccc(N3CCOCC3)cc2)c(C)c1	-7%	0	-2%	9%	-13%	-5%
COc1cccc(OC)c1OCCN1CCC(C(=O)NC(c2ccccc2)c2ncccc2C)CC1 (configuration not stated)	?	0	.	?	.	.
CC[C@@H]1CCCCc2ccccc2[C@@H](C(=O)C[C@@H](O)CC(C)=O)OC1=O	-19%	-8	.	-14%	.	-1%
SMILES	DT40 TDP1 no CPT	IL-1B inflam inh	VP16 counter	DT40 TDP1 CPT	RORg inh	ELG1 DNA repair
CC1=C(C(=O)Nc2ccccc2C)C(c2sccc2C)n2ncnc2N1 (configuration not stated)	0%	.	.	1%	.	.
COc1cc2nc(N3CCNCC3)nc(N)c2cc1OC	-107%	22	-7%	-88%	7%	19%
CCc1ccc(C(C#N)=CC=Cc2ccccc2)cc1	21µM*	?	.	?	.	.
CCOc1cc2c3c(c1)C1(OCCO1)C(=O)N3C(C)(C)CC2C (configuration not stated)	?	8	1%	?	-1%	1%
COc1ccc([C@@H]2[C@@H]3C(=O)N(C(C)(C)C)C(=O)[C@@H]3[C@]3(Cc4ccccc4)C(=O)N(c4ccc(C)cc4)C(=O)N23)cc1	-1%	15	.	?	.	12%
CCCn1c(C)cc(C(=O)COc2ccc(-c3nnco3)cc2)c1C	7.3µM*	.	?	4.6µM*	5%	3%
COc1ccc(-c2cn(/N=C/c3ccc(Cl)cc3Cl)c(N)n2)cc1	?	-66*	-5%	23µM*	-30%	-29%
Fc1ccccc1CNc1cc(Cl)cc(Cl)c1	-11%	5	-19%	?	?	?
CCCN(CCC)C(=O)Cc1coc2ccc3ccccc3c12	18µM*	-2	0%	?	-22%	-3%
Cc1cc2c(n1-c1ccc(C(=O)NCCc3ccc(Cl)cc3)cc1)CCC(C)C2 (configuration not stated)	23µM*	.	.	26µM*	.	.
O=c1c2cc(N3CCOCC3)ccc2[nH]c(=S)n1CCCN1CCCCCC1	-24%	-7	7%	?	-25%	?
C=CCC[C@H](Cc1ccc(F)cc1)C(=O)OC[C@@H](NC(=O)[C@H](CC=C)CC(=O)NCCO)c1ccccc1	?	-13	.	21µM*	.	-6%
CCc1ccc(OCC(=O)N/N=C/c2cc([N+](=O)[O-])ccc2N2CCCCCC2)cc1	?	-16	-2%	?	26%	?
CC(C)(C)OC(=O)C[C@@H]1C/C=C\C[C@H](CC(=O)N(CCO)Cc2ccccc2)C(=O)N[C@H](Cc2ccccc2)COC1=O	23µM*	-19	.	?	.	?
CCCn1c(=O)n(C)c(=O)c2c(SCC(=O)NCC(c3ccccc3)N(C)C)nc(CC(C)C)nc21 (configuration not stated)	18µM*	?	3%	21µM*	?	0%
Oc1ccc2oc3c(c2c1/C=N/n1cnnc1)CCCC3	?	38	7%	-21%	-17%	?
CC1CCc2nc(NC(=O)C3COc4ccccc4O3)sc2C1 (configuration not stated)	21µM*	-18	10µM*	16µM*	?	?
